13 molecules from PubChem BioAssay (NCI) can be followed below.

This is part of a sample that, as a whole, favours compounds with a hit. Of some 83,000 tested, about 20% had one in any assay.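 Testing used 96-well plates and a 48-hour single-concentration exposure. Example: -40 means 40% of the starting cells died.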 A number with no mark means an inactive call. Active and inactive are the calls of the source. Rule for the calls: active = growth percent below 10; inactive = the rest.

Some test systems named below: NCI-H23 lung; NCI-H226 lung; NCI-H322M lung; HOP-62 NSCLC; NCI-H460 lung; HOP-92 NSCLC; NCI-H522 lung; A549/ATCC NSCLC; 786-0 renal; COLO 205 colon.
Holding throughout (experiment): NCI-60 one-dose screen, 48 h (100 = growth as untreated, 0 = no growth, -100 = all killed)
What all share (details): 10 µM unless noted

As for `CC1=C(C(=O)Nc2nc(-c3ccc(Cl)cc3)cs2)[C@H](c2ccc(O)cc2)NC(=O)N1`, the growth in the assay on NCI-H23 lung was 101%; in the assay with NCI-H226 lung it was 87.8%; in the assay with NCI-H322M lung it was 88.3%; with HOP-62 NSCLC it was 99.1%; in the assay on NCI-H460 lung it was 104%; in the assay with HOP-92 NSCLC, 100%. Besides, the growth in the assay with NCI-H522 lung is 90.5%; in the assay on A549/ATCC NSCLC, 95.1%; with 786-0 renal, 97.8%; in the assay on COLO 205 colon it was 110%.

As for `O=C(O)COc1ccc(Cl)c(Cl)c1`, the growth in the assay with NCI-H23 lung was 99%; with NCI-H226 lung, 94.1%; with NCI-H322M lung, 120%; in the assay with HOP-62 NSCLC it was 100%; in the assay on NCI-H460 lung, 109%; with HOP-92 NSCLC, 90.2%. In addition, the growth is 102% with NCI-H522 lung, 107% with A549/ATCC NSCLC, 104% in the assay on 786-0 renal and 115% with COLO 205 colon.

With `CCN1CCN(CC(=O)Nc2nc3ccc(NCc4ccc(F)cc4)cc3s2)CC1`, the growth is 90% in the assay with NCI-H23 lung; 90.9% in the assay with NCI-H226 lung; 94.3% in the assay on NCI-H322M lung; 91.8% with HOP-62 NSCLC; 98.8% with NCI-H460 lung; 61.3% in the assay on HOP-92 NSCLC. For the same molecule, the growth in the assay on NCI-H522 lung was 104%; with A549/ATCC NSCLC, 99.8%; in the assay with 786-0 renal, 93%; with COLO 205 colon it was 78%.

Take `Nc1[nH]n2cc(-c3ccc(F)cc3)nc2c1N=Nc1ccc(S(N)(=O)=O)cc1`: the growth was 80.9% in the assay with NCI-H23 lung; 88.4% in the assay with NCI-H226 lung; 41.9% in the assay on NCI-H322M lung; 90.7% with HOP-62 NSCLC; 58.8% with NCI-H460 lung; 74.9% in the assay with HOP-92 NSCLC. Besides, the growth is 55.3% in the assay on NCI-H522 lung, 84.6% with A549/ATCC NSCLC, 68.1% in the assay on 786-0 renal and 95.1% with COLO 205 colon.

With `CC1(C)[C@@H](O[C@@H]2OC[C@@H](O[C@@H]3O[C@H](CO)[C@@H](O)[C@H](O)[C@H]3O[C@@H]3OC[C@@H](O)[C@H](O)[C@H]3O)[C@H](O)[C@H]2O[C@@H]2O[C@H](CO)[C@@H](O)[C@H](O)[C@H]2O)CC[C@]2(C)[C@H]3CC[C@]45OC[C@@]6(CC[C@](C)(C=O)C[C@H]64)[C@H](O)C[C@@]5(C)[C@]3(C)CC[C@@H]12`, the growth in the assay on NCI-H23 lung was -55.1% (active); in the assay with NCI-H226 lung, -65.2% (active); in the assay on NCI-H322M lung it was -86.9% (active); in the assay on HOP-62 NSCLC, -82.9% (active); in the assay with NCI-H460 lung, -63% (active); in the assay with HOP-92 NSCLC, -63.7% (active). Moreover, the growth in the assay on NCI-H522 lung was -89.7% (active); in the assay with A549/ATCC NSCLC, -73.6% (active); in the assay on 786-0 renal, -75% (active); in the assay on COLO 205 colon, -93.9% (active).

As for `COC1=C(C)C(=O)N2[C@@H]1[C@H](c1ccccc1)OC21C=CC(=O)C=C1`, the growth is 3.23% (active) with NCI-H23 lung; -25.9% (active) in the assay on NCI-H226 lung; 81.8% with NCI-H322M lung; 28.7% in the assay with HOP-62 NSCLC; 89.4% in the assay with NCI-H460 lung; -11.7% (active) with HOP-92 NSCLC. Further, the growth with NCI-H522 lung was -69.3% (active); with A549/ATCC NSCLC, 82.3%; in the assay with 786-0 renal, -48.9% (active); in the assay with COLO 205 colon, -34.6% (active).

In the case of `CCc1ccc(CCC(=O)Nc2ncc(Cc3ccccc3)s2)o1`, the growth with NCI-H23 lung was 37.6%; in the assay on NCI-H226 lung it was 64.3%; in the assay with NCI-H322M lung it was 54.7%; in the assay on HOP-62 NSCLC it was 23%; with NCI-H460 lung, 7.58% (active); in the assay on HOP-92 NSCLC it was 87.8%. In addition, the growth is -2.33% (active) with NCI-H522 lung, 32% in the assay with A549/ATCC NSCLC, 41.6% in the assay on 786-0 renal and 12.3% with COLO 205 colon.

In the case of `Cc1c2ccncc2c(C)c2c1c1cc(CO)ccc1n2C`, the growth was 6.65% (active) in the assay with NCI-H23 lung; -49.2% (active) in the assay on NCI-H226 lung; 3.23% (active) with NCI-H322M lung; -19.6% (active) in the assay with HOP-62 NSCLC; -35.4% (active) with NCI-H460 lung; -5.78% (active) in the assay with HOP-92 NSCLC. The growth is 21.1% in the assay on NCI-H522 lung, 2.79% (active) in the assay on A549/ATCC NSCLC, 1.95% (active) in the assay with 786-0 renal and -39% (active) in the assay on COLO 205 colon.

With `O=C1/C=C/[C@@H](O)[C@@H]2C[C@@H](O)C[C@H]2/C=C/CCC[C@@H](O)CCO1`, the growth in the assay on NCI-H23 lung is 77.1%; in the assay on NCI-H226 lung, 77.3%; with NCI-H322M lung, 99.3%; in the assay with HOP-62 NSCLC, 103%; with NCI-H460 lung it was 110%; in the assay with HOP-92 NSCLC, 98%. For the same molecule, the growth with NCI-H522 lung was 108%; in the assay on A549/ATCC NSCLC it was 89.3%; in the assay with 786-0 renal, 61.5%; with COLO 205 colon, 114%.

In the case of `O=C(CN1CCCCCC1)Nc1nc2ccc(NCc3ccc(Cl)cc3)cc2s1`, the growth in the assay on NCI-H23 lung was 97.3%; in the assay on NCI-H226 lung it was 93.5%; with NCI-H322M lung, 108%; in the assay with HOP-62 NSCLC it was 103%; in the assay with NCI-H460 lung it was 97%; in the assay on HOP-92 NSCLC, 90.9%. For the same molecule, the growth in the assay on NCI-H522 lung is 84.7%; in the assay on A549/ATCC NSCLC, 98.7%; with 786-0 renal it was 104%; with COLO 205 colon it was 109%.

Regarding `Cc1ccccc1Nc1cc(O)c2c(=O)cc(-c3ccccc3)oc2c1`, the growth in the assay with NCI-H23 lung was 45.5%; in the assay on NCI-H226 lung it was 57.8%; with NCI-H322M lung it was 70.5%; in the assay with HOP-62 NSCLC, 49.4%; in the assay on NCI-H460 lung it was 8.06% (active); with HOP-92 NSCLC, 86.7%. Besides, the growth in the assay with NCI-H522 lung was 36%; with A549/ATCC NSCLC, 35.2%; in the assay on 786-0 renal it was 43.5%; in the assay on COLO 205 colon it was 61.8%.

Take `CCOC(=O)c1c(C)c2c(n1Cc1ccccc1)CSCC2=O`: the growth is 4.82% [100 µM] (active) in the assay with NCI-H23 lung; -5.37% [100 µM] (active) in the assay with NCI-H226 lung; 36.4% [100 µM] in the assay with NCI-H322M lung; -25.9% [100 µM] (active) with HOP-62 NSCLC; -21.1% [100 µM] (active) in the assay on NCI-H460 lung; -19.4% [100 µM] (active) with HOP-92 NSCLC. Besides, the growth in the assay with NCI-H522 lung is 16.5% [100 µM]; in the assay with A549/ATCC NSCLC it was 20.2% [100 µM]; in the assay with 786-0 renal it was -11.2% [100 µM] (active); in the assay on COLO 205 colon it was -53.3% [100 µM] (active).

Regarding `CCN(CC)Cc1cc(Nc2ccnc3cc(Cl)ccc23)ccc1O`, the growth with NCI-H23 lung is 99.2%; with NCI-H226 lung, 105%; with NCI-H322M lung, 89.7%; in the assay with HOP-62 NSCLC it was 89.4%; in the assay with NCI-H460 lung, 96.8%; in the assay on HOP-92 NSCLC, 88.5%. Besides, the growth with NCI-H522 lung was 91.2%; in the assay with A549/ATCC NSCLC, 107%; in the assay with 786-0 renal, 96.8%; with COLO 205 colon, 81.5%.
